# From PubChem BioAssay
# Only some compounds are listed: those with a hit (about 18% of all), similar ones and a draw of the others.
# TDP1 cell noCPT: qHTS for Inhibitors of human tyrosyl-DNA phosphodiesterase 1 (TDP1): qHTS in cells in absence of CPT. DT40 Tdp1-/- hTDP1 cells, no CPT, ATP luminescence, 48 h. Potency, µM (top dose mostly 46.2 µM), inactives show top-dose activity change, negative = growth inhibition, hits mostly inhibitors. 420,000 tested, 15% active; note: nearly all actives have a fitted effect of over 55% in size
#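 Seeded 400 DT40-hTDP1 cells/well (vehicle DMSO, no 20 nM CPT); pinned compounds; ≥48 hr at 37 °C; CellTiter-Glo luminescence as viability measure.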
# TDP1 block: inhibitors of human tyrosyl-DNA phosphodiesterase TDP1; Q9NUW8; recombinant TDP1, AlphaScreen DNA substrate cleavage; Potency, µM (doses to about 130 µM), for the others: top-dose activity change, negative = inhibition, hits mostly inhibitors; 350,000 tested, 0.28% active; note: nearly all actives have a fitted effect of over 40% in size
#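 E. coli-derived human Tdp1, 1 nM final. Cpd preinc 15 min RT; substrate 15 nM final, 5 min RT; AS bead mix 10 ug/ml final, 10 min RT. Signal loss = tyrosine-FITC cleavage. No-enzyme wells = max signal.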
# PLK1 PBD block: blocks phosphopeptide binding to human PLK1 polo-box domain; P53350; Plk1 PBD binding of FITC phosphopeptide, fluorescence polarization; Potency, µM, inactives show max response, negative = inhibition, actives largely listed as inhibitors; 360,000 tested, 2.8% active; note: series mostly up to about 57 µM; nearly all actives have a fitted effect of over 65% in size
# GCN5L2 inh: blocks human GCN5L2 histone acetyltransferase. 390,000 tested, 0.21% active. Potency, µM (doses to about 58.9 µM), without a hit: at the highest dose activity change, negative = inhibition, most hits filed as inhibitors. Q92830. GCN5L2 HAT assay, ThioGlo1 CoA-SH fluorescence
#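 Compounds, pin-transferred from DMSO stocks, meet 20nM GCN5L2 for 15 min before the reaction begins with H3(1-25) peptide (75uM) and acetyl-CoA (70uM). Thiol-reactive ThioGlo1 reports CoA release over 20 min at room temperature.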
# VDR inh: inhibitors of human vitamin D receptor | P11473 | VDR-SRC2-3 peptide fluorescence polarization, 2 h | Potency, µM, inactives show max response, negative = inhibition, most hits filed as inhibitors | 400,000 tested, 0.93% active | AID 504847
# Target sequence (P11473 whole entry, looked up): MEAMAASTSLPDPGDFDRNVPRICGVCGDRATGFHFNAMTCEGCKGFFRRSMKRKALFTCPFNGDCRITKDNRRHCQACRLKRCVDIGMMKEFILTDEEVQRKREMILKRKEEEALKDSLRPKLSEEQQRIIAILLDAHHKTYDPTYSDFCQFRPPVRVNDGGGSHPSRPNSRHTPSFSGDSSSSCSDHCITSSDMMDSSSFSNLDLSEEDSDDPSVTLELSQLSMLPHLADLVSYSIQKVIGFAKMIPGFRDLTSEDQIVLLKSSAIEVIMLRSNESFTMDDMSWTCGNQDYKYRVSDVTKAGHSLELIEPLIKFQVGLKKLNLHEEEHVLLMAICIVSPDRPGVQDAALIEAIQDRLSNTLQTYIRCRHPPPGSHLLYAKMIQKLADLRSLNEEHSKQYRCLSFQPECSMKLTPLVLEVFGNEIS
#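 Inhibition of the VDR/SRC2-3 peptide interaction is quantified by fluorescence polarization. Compounds (23 nl, pintool) incubate with the reagents for 2 hours at ambient room temperature.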
# DT40 TDP1 CPT: growth inhibition of DT40 Tdp1-/-;hTDP1 cells with camptothecin (screen for TDP1 inhibitors). chicken DT40 Tdp1-/-;hTDP1 cells + 20 nM CPT, ATP luminescence, 48 h. Potency, µM (titrated, usually from 46.2 µM), inactives show at the top dose activity change, negative = growth inhibition, usual class: inhibitors. 420,000 tested, 12% active; note: nearly all actives have a fitted effect of over 55% in size
#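 Chicken DT40 Tdp1-/- cells stably complemented with human TDP1 were seeded at 400 cells/well in medium containing 20 nM camptothecin, exposed to pin-transferred compounds, and grown at 37 °C for at least 48 hr. Viability was read as ATP luminescence.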
# * = called active by the depositor; ? = inconclusive; nt = not tested or not shown; [ ] = remark or other dose. Calls come from the whole dose curve; as a rule, active = well fitted curve in the direction sought with a large enough effect; inconclusive = small, poorly fitted or top-dose-only effect, or another doubt; inactive = no such curve, though single readings can be large; an effect the other way counts as inactive or inconclusive. % is set by controls: 0 for no effect and ±100 for the full control effect; potency is the fitted concentration of half-maximal effect.
SMILES,TDP1 cell noCPT,TDP1 block,PLK1 PBD block,GCN5L2 inh,VDR inh,DT40 TDP1 CPT
Clc1cccc(CNc2ccn3nc(-c4ccc(OCc5ccccc5)cc4)cc3n2)c1,?,nt,1%,nt,nt,16µM*
COc1ccc(C(=O)N2CCC3(CCN(CC(C)C)CC3)CC2)cc1,-6%,nt,nt,-10%,-2%,-4%
COc1ccc(N2CCN(C(=O)Oc3ccc([N+](=O)[O-])cc3)CC2)cc1,26µM*,nt,-11%,nt,nt,?
CC(NC(=O)CCc1ccccc1)c1cc2c(cc1Cl)OCCO2 (configuration not stated),?,3%,6%,2%,0%,15µM*
Cc1cc(NC(=O)COC(=O)c2ccc(S(=O)(=O)N3CCCc4ccccc43)cc2)no1,3.3µM*,0%,-2%,-15%,3%,3.7µM*
CC1CC(C)CN(CCCNS(=O)(=O)c2ccc3c(c2)oc(=O)n3C)C1 (configuration not stated),17%,0%,2%,-4%,-15%,14%
CCOc1ccccc1NC(=O)c1cnn2c(C(F)F)cc(-c3ccccc3)nc12,23µM*,7%,nt,-5%,-13%,15µM*
COc1cc2sc3cc(NCc4ccc5c(c4)OCO5)ccc3c(=O)c2cc1OC,16µM*,1%,-9%,-8%,-6%,?
COC(=O)c1ccc(/C=C2\SC(=S)N(CCCC(=O)N3CCOCC3)C2=O)cc1,7%,nt,3%,nt,10%,-3%
Cc1cc(=O)oc2cc(OCC(=O)OCC(=O)N3CCC(C)CC3)ccc12,-13%,-8%,-16%,-3%,-8%,-4%
Cc1cc(=O)oc2c3c(cc(OCC(=O)N[C@@H](C)C(=O)O)c12)OC(C)(C)CC3,13%,nt,-5%,-18%,21%,2%
CCOc1ccc(N(C)c2ccc(/C=C3/SC(=S)NC3=O)cc2)cc1,16µM*,6%,1%,-23%,1%,?
COc1ccc(S(=O)(=O)Cc2ccc(C(=O)NC(C)C)o2)cc1,-16%,-3%,21µM*,0%,?,?
CCOc1ccc(CN2CCN(Cc3cc4c(cc3Cl)OCO4)CC2CCO)cc1 (configuration not stated),16µM*,-2%,-16%,-7%,2%,?
O=C(NCCc1ccco1)C(=O)NCC1OCCCN1S(=O)(=O)c1cc(F)ccc1F (configuration not stated),3%,3%,-6%,-22%,-13%,2%
Cc1ccc(-n2c(-c3cccs3)nc3nc4ccccc4nc32)cc1,nt,-1%,nt,-9%,nt,nt
CCOC(=O)NC(N(O)c1cccc(Cl)c1)C(Cl)(Cl)Cl (configuration not stated),-18%,0%,?,1%,32µM*,?
Cc1cccc(Nc2cc(=O)n(C)c(=O)n2C)c1,3%,nt,4%,nt,nt,-13%
CCCNC(=O)C1CCN(c2cc(-c3ccccc3)nc3ncnn23)CC1,-17%,-4%,6%,-3%,-16%,?
CCOc1ccc(-c2nnc(-c3cccnc3)o2)cc1OCC,16µM*,0%,-1%,-2%,21%,?
COc1ccc(NC(=O)c2ccc3c(=O)n(Cc4ccco4)c(=S)[nH]c3c2)c(OC)c1,13µM*,2%,-12%,0%,-2%,?
COc1cc(C)c(C(=O)Oc2cc(C)c(C(=O)O)c(O)c2C)c(O)c1C,?,nt,?,nt,33%,?
O=C(Nc1ccc(C(=O)N2CCOCC2)cc1)c1cnn2c(C(F)F)cc(-c3ccccc3)nc12,5.8µM*,6%,4%,-2%,-2%,?
Cc1cccc2sc(N(CCCN(C)C)C(=O)c3ccc(S(=O)(=O)N4CCc5ccccc5C4)cc3)nc12,6.5µM*,2%,-8%,1%,-22%,4.1µM*
COc1cc(C(=O)OC2CCOC2=O)cc(Cl)c1OC (configuration not stated),-8%,3%,-9%,-17%,16%,1%
SMILES,TDP1 cell noCPT,TDP1 block,PLK1 PBD block,GCN5L2 inh,VDR inh,DT40 TDP1 CPT
CCOC(=O)N1CCN(C(=O)c2ccc(NS(=O)(=O)c3ccc(C)cc3)cc2)CC1,13µM*,8%[56.1 µM],-5%,-3%,-14%,18µM*
CCOC(=O)C1CCCN(C(=O)c2cc(Nc3ccc(OC)c(OC)c3)nc3ccccc23)C1 (configuration not stated),16µM*,4%,5%,-10%,-3%,?
Cc1ccc2c(C)nc(Nc3nc(CSc4nc5ccccc5s4)cc(=O)[nH]3)nc2c1,5.2µM*,nt,-20%,nt,-3%,?
O=C(Nc1cccc2cccnc12)OCc1ccccc1,nt,5%,nt,nt,0%,nt
CCOc1ccccc1NC(=O)CN1C(=O)COc2ccc(S(=O)(=O)NC3CCCC3)cc21,?,4%,nt,-7%,2%,26µM*
C=CCOC(=O)C(=O)/C=C/c1coc2ccccc2c1=O,?,3%,?,-1%,14µM*,?
Clc1ccc2c(c1)-c1ccccc1C1=NCCN12,1.6µM*,nt,4%,nt,nt,-105%
Fc1ccc(-n2c(-c3ccco3)nc3nc4ccccc4nc32)cc1,-9%,-4%,-7%,-2%,-9%,-11%
COc1ccc(-n2cnc3c(sc4nc(N5CCOCC5)c5c(c43)CCCC5)c2=O)cc1,23µM*,-1%,-10%,-5%,-17%,18µM*
O=C(Nc1cccc(Cl)c1)c1nc[nH]c1C(=O)NCCCNC(=O)c1[nH]cnc1C(=O)Nc1cccc(Cl)c1,?,-3%,5%,1%,-21%,-29%
Cc1cccc(-c2nnc(SCc3cc(=O)c4cccc(Cl)c4[nH]3)n2C)c1,16µM*,5%,nt,-6%,5%,23µM*
COc1ccc(-c2nc(-c3ccccc3)c(-c3cccs3)[nH]2)cc1OC,15µM*,13%,3%,-5%,4%,18µM*
Cc1ccc(Cl)cc1N1CCN(C(=O)CN(C2CCCCC2)S(C)(=O)=O)CC1,8.2µM*,-1%,-25%,-5%,-6%,15µM*
COC(=O)c1cc(S(=O)(=O)C(C)C)c(S(C)=O)s1 (configuration not stated),?,3%,-1%,-4%,8%,-97%
CN1CCc2c(sc3c2C(=O)NC(c2ccco2)N3)C1 (configuration not stated),-2%,6%,-10%,-4%,-26%,-16%
O=C(OCc1cn([C@@H]2CN(Cc3cccs3)[C@@H](c3ccccc3)C[C@H]2O)nn1)c1ccccc1,-2%,nt,-7%,nt,nt,13%
COC(=O)Nc1ccc(S(=O)(=O)NNC(=O)c2c(O)c3ccccc3[nH]c2=O)cc1,23µM*,nt,-11%,6%,19%,?
